Data as given in PubChem BioAssay (NCI).
The panel holds about 83,000 compounds, 20% with a hit somewhere; the sample as a whole holds those more often.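 Method: cells in 96-well plates; compound added at one concentration; 48 h incubation; percent growth measured; values under 10 scored active.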 Unmarked numbers belong to inactive results. Calls of active or inactive are those of the source.

tested on: LOX IMVI melanoma; assay: NCI-60 one-dose screen, 48 h (100 = growth as untreated, 0 = no growth, -100 = all killed); details: 10 µM unless noted

| SMILES | growth |
| --- | --- |
| NCCCOc1cc2ccccc2cc1C(=O)Nc1ccc(Cl)cc1OC(=O)c1cc2ccccc2cc1OCCCN | -86.7% (active) |
| CCCCCCCCCCCCCCCCNC(=S)N/N=C/c1ccc(O)cc1O | 60.6% |
| CC1(C)N=C(N)N=C(N)N1c1cccc(CCCCOc2ccccc2)c1 | 15.9% |
| CCCC(C)c1cc(Cc2cc(Cl)cc(Cl)c2O)c(O)c(Cc2cc(Cl)cc(Cl)c2O)c1 (stereo not given) | 5.31% (active) |
| Oc1ccc(Br)cc1/C=N/NC(=S)NC12CC3CC(CC(C3)C1)C2 | -76% (active) |
| Cc1ccc([C@@H]2C[C@H](O)Cc3ccccc3N2)s1 | 101% |
| Cc1c(Cc2ccccc2)c(=O)oc2c(C)c(OCC(=O)n3nc(C#N)cc3N)ccc12 | 96.7% |
| N#CCc1ncc(-c2ccc(C(F)(F)F)cc2)c(NC2CCCCCC2)n1 | 25% [100 µM] |
| CCC1(CC)C(OC)NC(Br)=C(C#N)C1(C#N)C(N)=O (stereo not given) | 101% |
| CC1(C)Oc2cc3oc(=O)ccc3cc2C[C@@H]1OCCOS(=O)(=O)c1ccc(C#N)cc1 | 97.6% |
| CC(C)CCCCCOC(=O)c1ccccc1SSc1ccccc1C(=O)OCCCCCC(C)C | 100% |
| C=C(NC(=O)[C@H](C(C)C)N(C)c1cccc2[nH]ccc12)C(=O)OC | 94.3% |
| O=C(NC1CCN(Cc2ccccc2)CC1)c1cc(-c2cccnc2)nc2ccc(Cl)cc12 | 45.2% |
| Cc1c(CN(C)C)cc(C(C)C)cc1C(C)C | 98.7% |
| Nc1ccc(S(=O)(=O)c2ccc(NO)cc2)cc1 | 99.5% |
